# Experimental data from PubChem BioAssay (NCATS).
# Records with an inconclusive call do not appear. Where a call stands in place of a potency, no number is given. Active and inactive are the calls of the source. The call rests on the fitted dose curve; in most records, active means well fitted curve in the direction sought with a large enough effect; inconclusive means small, poorly fitted or top-dose-only effect, or another doubt; inactive means no such curve, though single readings can be large; an effect the other way counts as inactive or inconclusive.
# Tests used:
# [1] = qHTS of pediatric cancer cell lines to identify multiple opportunities for drug repurposing: Primary screen for control Hh wild type fibroblast cells (AID 1347106); conditions: Hh wild-type fibroblast viability, CellTiter-Glo luminescence, 48 h; series mostly up to 46 µM;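 further: a drop in luminescence marks cytotoxicity and a rise apparent proliferation; nearly all actives have a fitted effect of over 55% in size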
# Method in brief: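 Viability after 48 h compound treatment at 37C, 500-1,000 cells/well, read as ATP luminescence with CellTiter-Glo. Primary screens used 11-point (MIPE, 0.78 nM-46 µM) or 8-point (NPC, 0.59 nM-46 µM) final concentrations; follow-up screens used 11-point dilutions.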
# [2] = qHTS of pediatric cancer cell lines to identify multiple opportunities for drug repurposing: Primary screen for Rh30 cells (AID 1347107); conditions: Rh30 rhabdomyosarcoma viability, CellTiter-Glo luminescence, 48 h; series mostly up to 46 µM; further: nearly all actives have a fitted effect of over 75% in size
# Method in brief: (§1)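 Cells (500-1,000/well) in growth media were settled 5 h at 37 degrees C, then given compounds for 48 h. Viability was read as CellTiter-Glo luminescence. Primary runs used MIPE at 11 points (0.78 nM-46 µM) and NPC at 8 points (0.59 nM-46 µM); follow-ups used 11 points.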
# [3] = qHTS of pediatric cancer cell lines to identify multiple opportunities for drug repurposing: Primary screen for Rh41 cells (AID 1347108); conditions: Rh41 rhabdomyosarcoma viability, CellTiter-Glo luminescence, 48 h; series mostly up to 46 µM; further: nearly all actives have a fitted effect of over 70% in size; further: potency means the concentration at half of the fitted maximal effect
# Method in brief: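 Cells plated at 500-1,000/well in growth medium, compounds added after 5 h. MIPE tested at 11 points (from 0.78 nM), NPC at 8 points (from 0.59 nM). CellTiter-Glo luminescence after 48 h; concentration-response curves from primary screen.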
# [4] = qHTS of pediatric cancer cell lines to identify multiple opportunities for drug repurposing: Confirmatory screen for NB1643 cells (AID 1347109); conditions: NB1643 neuroblastoma cell viability; series mostly up to 45.9 µM; further: nearly all actives have a fitted effect of over 45% in size; further: potency means the concentration at half of the fitted maximal effect
# Method in brief: as §1
# [5] = qHTS of pediatric cancer cell lines to identify multiple opportunities for drug repurposing: Confirmatory screen for A673 cells (AID 1347110); conditions: A673 Ewing sarcoma cell viability; series mostly up to 45.9 µM;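 further: potency means the concentration at half of the fitted maximal effect; cells exposed to compound for 48 h before the viability read; nearly all actives have a fitted effect of over 65% in size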
# Method in brief: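 qHTS titration format: primary MIPE 0.78 nM-46 µM (11 pts), NPC 0.59 nM-46 µM; confirmation 11 pts. 48 h, CTG luminescence.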
# [6] = qHTS of pediatric cancer cell lines to identify multiple opportunities for drug repurposing: Confirmatory screen for SK-N-MC cells (AID 1347111); conditions: SK-N-MC cell viability; series mostly up to 45.9 µM;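 further: cells exposed to compound for 48 h before the readout; nearly all actives have a fitted effect of over 70% in size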; further: potency means the concentration at half of the fitted maximal effect
# Method in brief: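 Metabolically active cells were quantified by ATP-dependent luminescence (CellTiter-Glo, 15 min at room temperature) following 48 h treatment. Cells had been plated at 500-1,000 per well and settled for 5 h beforehand.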
# [7] = qHTS of pediatric cancer cell lines to identify multiple opportunities for drug repurposing: Confirmatory screen for BT-12 cells (AID 1347112); conditions: BT-12 rhabdoid tumor cells, viability; series mostly up to 45.9 µM; further: nearly all actives have a fitted effect of over 55% in size; further: potency means the concentration at half of the fitted maximal effect
# Method in brief: as §1
# [8] = qHTS of pediatric cancer cell lines to identify multiple opportunities for drug repurposing: Confirmatory screen for DAOY cells (AID 1347114); conditions: DAOY medulloblastoma cells viability, cytotoxicity qHTS; series mostly up to 45.9 µM; further: potency means the concentration at half of the fitted maximal effect; nearly all actives have a fitted effect of over 65% in size
# Method in brief: (§2)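 Viability measured as metabolically active cells via CellTiter-Glo luminescence following 48 hours of compound exposure, 11-point dilutions in confirmatory testing. 500-1,000 cells/well plated 5 hours before dosing; controls were DMSO and 2.3 µM bortezomib.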
# [9] = qHTS of pediatric cancer cell lines to identify multiple opportunities for drug repurposing: Confirmatory screen for BT-37 cells (AID 1347117); conditions: BT-37 pediatric cancer cells, viability; series mostly up to 45.9 µM; further: nearly all actives have a fitted effect of over 55% in size; further: potency means the concentration at half of the fitted maximal effect
# Method in brief: as §1
# [10] = qHTS of pediatric cancer cell lines to identify multiple opportunities for drug repurposing: Confirmatory screen for TC32 cells (AID 1347118); conditions: TC32 Ewing sarcoma cells viability qHTS; series mostly up to 45.9 µM;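 further: cells exposed to compound for 48 h before the read; nearly all actives have a fitted effect of over 65% in size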; further: potency means the concentration at half of the fitted maximal effect
# Method in brief: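 Luminescent ATP read-out (CellTiter-Glo) of metabolically active TC32 cells after 48 h exposure. Concentration-response curves came from 11-point (MIPE, 0.78 nM–46 µM) or 8-point (NPC, 0.59 nM–46 µM) primary titrations; follow-up used 11 points.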
# [11] = qHTS of pediatric cancer cell lines to identify multiple opportunities for drug repurposing: Confirmatory screen for control Hh wild type fibroblast cells (AID 1347121); conditions: viability qHTS; series mostly up to 45.9 µM; further: nearly all actives have a fitted effect of over 70% in size
# Method in brief: as §1
# [12] = qHTS of pediatric cancer cell lines to identify multiple opportunities for drug repurposing: Confirmatory screen for U-2 OS cells (AID 1347122); conditions: U-2 OS osteosarcoma cell viability; series mostly up to 45.9 µM; further: nearly all actives have a fitted effect of over 65% in size; further: potency means the concentration at half of the fitted maximal effect
# Method in brief: as §1
# [13] = qHTS of pediatric cancer cell lines to identify multiple opportunities for drug repurposing: Confirmatory screen for Rh41 cells (AID 1347123); conditions: Rh41 rhabdomyosarcoma cells, viability/cytotoxicity qHTS; series mostly up to 45.9 µM;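 further: potency means the concentration at half of the fitted maximal effect; 48 h compound exposure; nearly all actives have a fitted effect of over 60% in size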
# Method in brief: as §1
# [14] = qHTS of pediatric cancer cell lines to identify multiple opportunities for drug repurposing: Confirmatory screen for Rh18 cells (AID 1347125); conditions: Rh18 rhabdomyosarcoma cells, viability; series mostly up to 45.9 µM; further: nearly all actives have a fitted effect of over 55% in size; further: potency means the concentration at half of the fitted maximal effect
# Method in brief: as §1
# [15] = qHTS of pediatric cancer cell lines to identify multiple opportunities for drug repurposing: Confirmatory screen for Rh30 cells (AID 1347126); conditions: Rh30 rhabdomyosarcoma cell viability; series mostly up to 45.9 µM; further: nearly all actives have a fitted effect of over 55% in size; further: potency means the concentration at half of the fitted maximal effect
# Method in brief: as §1
# [16] = qHTS of pediatric cancer cell lines to identify multiple opportunities for drug repurposing: Confirmatory screen for LAN-5 cells (AID 1347113); conditions: LAN-5 neuroblastoma cell viability; series mostly up to 45.9 µM; further: nearly all actives have a fitted effect of over 65% in size
# Method in brief: as §1
# [17] = qHTS of pediatric cancer cell lines to identify multiple opportunities for drug repurposing: Confirmatory screen for NB-EBc1 cells (AID 1347115); conditions: NB-EBc1 neuroblastoma cells, viability (cytotoxicity); series mostly up to 45.9 µM;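 further: cells exposed to compound for 48 h before the viability read; nearly all actives have a fitted effect of over 45% in size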
# Method in brief: as §1
# [18] = qHTS of pediatric cancer cell lines to identify multiple opportunities for drug repurposing: Confirmatory screen for SJ-GBM2 cells (AID 1347116); conditions: SJ-GBM2 glioblastoma cells, viability; series mostly up to 45.9 µM; further: nearly all actives have a fitted effect of over 60% in size
# Method in brief: as §2
# [19] = qHTS of pediatric cancer cell lines to identify multiple opportunities for drug repurposing: Confirmatory screen for MG 63 (6-TG R) cells (AID 1347119); conditions: MG-63 (6-TG resistant) osteosarcoma viability; series mostly up to 45.9 µM; further: nearly all actives have a fitted effect of over 55% in size
# Method in brief: as §1
# [20] = qHTS of pediatric cancer cell lines to identify multiple opportunities for drug repurposing: Confirmatory screen for RD cells (AID 1347124); conditions: RD rhabdomyosarcoma cell viability; series mostly up to 45.9 µM
# Method in brief: as §1
smiles,measurement,setting,value
CC[N+]1(CC)CCC(OC(=O)C(O)(c2ccccc2)c2ccccc2)C1 (centres undefined),outcome,[1],inactive
same,outcome,[2],inactive
same,Potency,[3],inactive
CN1CC[C@]23c4c5ccc(O)c4O[C@H]2[C@@H](O)C=C[C@H]3[C@H]1C5,outcome,[1],inactive
same,outcome,[2],inactive
NC1=NC(=O)C(c2ccccc2)O1 (centres undefined),outcome,[1],inactive
same,outcome,[2],inactive
same,Potency,[3],inactive
CCN(CC)CCc1c[nH]c2ccccc12,outcome,[1],inactive
same,outcome,[2],inactive
O=C1c2ccccc2C(=O)c2ccccc21,outcome,[1],inactive
same,outcome,[2],inactive
same,Potency,[3],inactive
C[C@H](N)C(=O)c1ccccc1,outcome,[1],inactive
same,outcome,[2],inactive
same,Potency,[3],inactive
C=CCN1C[C@H](C)N([C@H](c2ccc(C(=O)N(CC)CC)cc2)c2cccc(OC)c2)C[C@H]1C,outcome,[1],inactive
same,outcome,[2],inactive
same,Potency,[3],inactive
COc1ccc2c(c1OC)C(=O)O[C@H]2[C@@H]1c2cc3c(cc2CCN1C)OCO3,outcome,[1],inactive
same,outcome,[2],inactive
same,Potency,[3],inactive
C[C@]12CCC(=O)C=C1CC[C@@H]1[C@@H]2CC[C@]2(C)C(=O)CC[C@@H]12,outcome,[1],inactive
same,outcome,[2],inactive
same,Potency,[3],inactive
CCN(CC)C(=O)[C@@H]1C=C2c3cccc4[nH]cc(c34)C[C@H]2N(C)C1,outcome,[1],inactive
same,outcome,[2],inactive
C[C@@H](N)[C@@H](O)c1ccccc1,outcome,[1],inactive
same,outcome,[2],inactive
same,Potency,[3],inactive
Nc1nc(N)nc(NC2CC2)n1,outcome,[1],inactive
same,outcome,[2],inactive
same,Potency,[3],inactive
Clc1ccc(C(c2ccc(Cl)cc2)C(Cl)(Cl)Cl)cc1,outcome,[1],inactive
same,outcome,[2],inactive
same,Potency,[3],inactive
COP(=S)(OC)Oc1ccc(S(=O)(=O)N(C)C)cc1,outcome,[1],inactive
same,outcome,[2],inactive
same,Potency,[3],inactive
C[C@H]1[C@@H]2Cc3ccc(O)cc3[C@@]1(C)CCN2C,outcome,[1],inactive
same,outcome,[2],inactive
same,Potency,[3],inactive
COc1cc(OC)c(OC)cc1C=O,outcome,[1],inactive
same,outcome,[2],inactive
same,Potency,[3],inactive
O=c1c(C2CC(c3ccc(-c4ccc(Br)cc4)cc3)Cc3ccccc32)c(O)sc2ccccc12 (centres undefined),outcome,[1],inactive
CCC1(CC)C(=O)C=CNC1=O,outcome,[1],inactive
same,outcome,[2],inactive
same,Potency,[3],inactive
CN1CCC(O)(c2ccc(F)cc2)C(C(=O)c2ccc(F)cc2)C1 (centres undefined),outcome,[1],inactive
same,outcome,[2],inactive
same,Potency,[3],inactive
CCCOC(=O)c1cncn1C(C)c1ccccc1 (centres undefined),outcome,[1],inactive
same,outcome,[2],inactive
same,Potency,[3],inactive
Nc1ccc([As](=O)(O)O)cc1,outcome,[1],inactive
same,outcome,[2],inactive
same,Potency,[3],inactive
CC(C)N(CCC(C(N)=O)(c1ccccc1)c1ccccn1)C(C)C (centres undefined),outcome,[1],inactive
same,outcome,[2],inactive
same,Potency,[3],inactive
C=CCC1(C(C)CC)C(=O)NC(=O)NC1=O (centres undefined),outcome,[1],inactive
same,outcome,[2],inactive
O=C(CCCN1CCC2(CC1)C(=O)NCN2c1ccccc1)c1ccc(F)cc1,outcome,[1],inactive
same,outcome,[2],inactive
same,Potency,[3],inactive
COP(=S)(OC)SCN1C(=O)c2ccccc2C1=O,outcome,[1],inactive
same,outcome,[2],inactive
C[C@@H]1CC2=CC(=O)CC[C@@H]2[C@H]2CC[C@@]3(C)[C@@H](CC[C@]3(C)O)[C@@H]21,outcome,[1],inactive
same,outcome,[2],inactive
same,Potency,[3],inactive
CC(C)C[C@H](CN)CC(=O)O,outcome,[1],inactive
same,outcome,[2],inactive
COc1cccc(C(=O)CCN[C@@H](C)[C@H](O)c2ccccc2)c1,outcome,[1],inactive
COC(=O)C(Cl)C(=O)OC,outcome,[1],inactive
same,outcome,[2],inactive
same,Potency,[3],inactive
O=C(Nc1ccc(Br)cc1)c1cc(Br)cc(Br)c1O,outcome,[1],inactive
CCC(C)(C)c1ccc(O)cc1,outcome,[1],inactive
same,outcome,[2],inactive
same,Potency,[3],inactive
CC(Cc1ccccc1)NCCn1cnc2c1c(=O)n(C)c(=O)n2C (centres undefined),outcome,[1],inactive
same,outcome,[2],inactive
same,Potency,[3],inactive
CC(C)=CC1C(C(=O)OCN2C(=O)C3=C(CCCC3)C2=O)C1(C)C (centres undefined),outcome,[1],inactive
same,outcome,[2],inactive
same,Potency,[3],inactive
COc1cc(CCN)cc(OC)c1OC,outcome,[1],inactive
same,outcome,[2],inactive
CN1C(=O)COc2c(C(=O)NC3CN4CCC3CC4)cc(Cl)cc21 (centres undefined),outcome,[1],inactive
same,outcome,[2],inactive
same,Potency,[3],inactive
CCC(C)C(C)(COC(N)=O)COC(N)=O (centres undefined),outcome,[1],inactive
same,outcome,[2],inactive
same,Potency,[3],inactive
NCCc1ccc(O)cc1,outcome,[1],inactive
same,outcome,[2],inactive
same,Potency,[3],inactive
C[C@]12Cc3cn[nH]c3C[C@@H]1CC[C@@H]1[C@@H]2CC[C@@]2(C)[C@H]1CC[C@]2(C)O,outcome,[1],inactive
same,outcome,[2],inactive
CN(C)CCc1c[nH]c2cccc(OP(=O)(O)O)c12,outcome,[1],inactive
same,outcome,[2],inactive
same,Potency,[3],inactive
c1ccc2c(c1)sc1ccccc12,outcome,[1],inactive
same,outcome,[2],inactive
same,Potency,[3],inactive
O=c1[nH]c2ccccc2n1C1CCNCC1,outcome,[1],inactive
same,outcome,[2],inactive
same,Potency,[3],inactive
COc1cccc2c1C(=O)c1c(O)c3c(c(O)c1C2=O)C[C@@](O)(C(=O)CO)CC3OC1CC(N2CCOC(OC)C2)C(O)C(C)O1 (some centres undefined),outcome,[2],inactive
same,Potency,[3],94.4 nM (active)
same,Potency,[4],14.7 nM (active)
same,Potency,[5],23.3 nM (active)
same,Potency,[6],3.7 nM (active)
same,Potency,[7],46.5 nM (active)
same,Potency,[8],32.9 nM (active)
same,Potency,[9],6.6 nM (active)
same,Potency,[10],5.9 nM (active)
same,outcome,[11],inactive
same,Potency,[12],73.7 nM (active)
same,Potency,[13],36.9 nM (active)
same,Potency,[14],52.2 nM (active)
same,Potency,[15],46.5 nM (active)
CC(=O)OCC1=C(C(=O)O)N2C(=O)[C@@H](N)[C@H]2SC1,outcome,[1],inactive
same,outcome,[2],inactive
same,Potency,[3],inactive
C[C@](O)(CS(=O)(=O)c1ccc(F)cc1)C(=O)Nc1ccc(C#N)c(C(F)(F)F)c1,Potency,[3],2960 nM (active)
same,Potency,[4],inactive
same,Potency,[6],inactive
same,Potency,[7],inactive
same,outcome,[16],inactive
same,Potency,[17],inactive
same,outcome,[18],inactive
same,Potency,[9],inactive
same,Potency,[10],inactive
same,outcome,[19],inactive
same,outcome,[11],inactive
same,Potency,[12],inactive
same,outcome,[20],inactive
same,Potency,[14],inactive
same,Potency,[15],inactive
C[C@]12CCC(=O)C=C1CC[C@@H]1[C@H]3CC[C@](C)(O)[C@@]3(C)CC[C@@H]12,outcome,[1],inactive
same,Potency,[3],38900 nM (active)
O=[N+]([O-])O[C@H]1CO[C@H]2[C@@H]1OC[C@H]2O[N+](=O)[O-],outcome,[1],inactive
same,outcome,[2],inactive
same,Potency,[3],inactive
c1ccc(N2CCNCC2)cc1,outcome,[1],inactive
same,outcome,[2],inactive
same,Potency,[3],inactive
COc1c2c(cc3c1OCO3)CCN(C)C2,outcome,[2],inactive
same,Potency,[3],inactive
C=C(C)[C@H]1CN[C@H](C(=O)O)[C@H]1CC(=O)O,outcome,[1],inactive
same,outcome,[2],inactive
same,Potency,[3],inactive
